“And” between values parts separate entries of the source, which are not always exact repeats. Equal values may be shown once. This is part of a sample that, as a whole, favours compounds with a hit. Of some 83,000 tested, about 20% had one in any assay.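 Cell lines were cultured in 96-well plates, exposed to a single compound concentration, and assessed for percent growth 48 hours later.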 The source made the active and inactive calls. Where a SMILES comes first, the peptide text is derived from it. The star is where a group is joined. Trt = c1ccc(C(c2ccccc2)(c2ccccc2)*)cc1; Cbz = O=C(OCc1ccccc1)*
The compounds below were run on LOX IMVI melanoma (assay: NCI-60 one-dose screen, 48 h (100 = growth as untreated, 0 = no growth, -100 = all killed)). Conditions: 10 µM.
Experimental: Growth inhibition of the LOX IMVI human tumor cell line is measured as a screen for anti-cancer activity. Cells are grown in 96 well plates and exposed to the test compound for 48 hours. Compounds are tested at a single concentration, which is 10^-5 M for most compounds. The reported endpoint is percent growth (GI% or GIPRCNT), where numbers from 0 - 100% represent growth inhibition, and numbers from -100% - 0 represent cell death. For example, a value of 40 represents 60% growth inhibition. A value of 0 means no net growth occurred over the course of the experiment. A value of -40 indicates 40% of cells at the beginning of the experiment died by the end of the experiment. A value of -100 means all cells are dead at the end of the experiment.
NCI-60 Human Tumor Cell Lines Screen was performed using the standard one-dose NCI protocol, which is described in more detail at https://dtp.cancer.gov/discovery_development/nci-60/default.htm.
Compounds with GIPRCNT values below 10 were considered active. Activity score was based on GIPRCNT using the following formula: […]
Score is 0 for GIPRCNT values of 100 or above, 50 for GIPRCNT values of 0, and 100 for GIPRCNT values of -100.
In the case of `O=C(Nc1c(Cl)cccc1Cl)Oc1cccc2cccnc12`, the growth is reported as 33.1% (inactive).
`O=C(Nc1cccc(Br)c1)Oc1cccc2cccnc12` was tested, and the growth was 102% (inactive).

Same assay, conditions: 10 µM unless noted
With `O=C(Nc1ccccc1)c1cc(Cl)ccc1O` the growth was 79.8% (inactive).
With `CC(=O)C(=Cc1ccc(C=C(C(C)=O)C(C)=O)cc1)C(C)=O` the growth was -97.8% (active).
`Cc1ccnc2c1ccc1c(C)ccnc12` was tested, and the growth was 2.99% (active).
With `CCCCCCCCCCCCCCCCCCOP(=O)([O-])OC1CC[N+](C)(C)CC1` the growth was 11.4% (inactive) and -3.66% (active).
`O=C(CC1(O)C(=O)Nc2c(Cl)ccc(Cl)c21)c1ccc(Cl)cc1Cl` (stereo not given) was tested, and the growth was 100% (inactive).
`O=C1C=CC(=O)N1C1c2ccccc2-c2ccccc21` was tested, and the growth was 93.9% (inactive).
For `O=Nc1ccccc1N=O`, the growth was 60% (inactive).
With `CN(C)c1ccc(N=Nc2cccc3ccccc23)cc1` the growth was 96.3% (inactive).
For `Nc1nc(N)c2nc(CNc3ccc(C(=O)NC(CCC(=O)O)C(=O)O)cc3)cnc2n1` (stereo not given), the growth was 12% (inactive) and 13.1% (inactive).
`CC(C)(C)c1ccc(O)c(C2CCCCC2)c1` was tested, and the growth was 104% (inactive).
`NC(N)=N/N=C/c1ccc([N+](=O)[O-])o1` was tested, and the growth was 82.1% (inactive).
With `CCCCCCCCCCCCCCCC[N+](C)(CCO)Cc1cnc[nH]1` (stereo not given) the growth was -79% (active).
With `O=C1NC(=O)/C(=C/C=C/c2ccccc2)S1` the growth was 15.8% (inactive).
`O=C1C2=C(Nc3cc([N+](=O)[O-])ccc3N2)OC1c1c2ccccc2cc2ccccc12` (stereo not given) was tested, and the growth was 38.1% (inactive).
In the case of `Cc1cc2nc(CS)[nH]c2cc1C`, the growth is reported as 88% (inactive).
With `O=C1c2ccccc2C(=O)N1c1ccccc1` the growth was 104% (inactive).
`COC(=O)Nc1nc2ccc(C(=O)c3ccccc3)cc2[nH]1` was tested, and the growth was 37.6% (inactive) and 31.3% (inactive) and 31.1% (inactive).
For `CCOC(=O)c1c(C)[nH]c(CO)c1C`, the growth was 101% (inactive).
`Cc1ccc(N=C=C(c2ccccc2)c2ccccc2)cc1` was tested, and the growth was 5.05% (active).
With `S=C(N/N=C/c1ccccn1)Nc1ccccn1` the growth was 5.96% (active).
`O=C(Nc1cccc(Br)c1)Oc1ccc(Cl)c2cccnc12` was tested, and the growth was 4.16% [100 µM] (active).
With `CN(C)c1ccc(C(=C2C=CC(=[N+](C)C)C=C2)c2ccc(N(C)C)cc2)cc1` (tested in a mixture with another compound) the growth was -89.2% (active).
`Cc1ccc2nc(C[n+]3ccc4ccccc4c3)ccc2c1` was tested, and the growth was 68.4% (inactive).
For `NC(=O)/C=C/C(=O)c1c(Cl)cccc1Cl`, the growth was -43.5% (active).
`O=[N+]([O-])c1ccc2c(N=Nc3ccc4ccccc4c3O)c(O)cc(S(=O)(=O)O)c2c1` was tested, and the growth was 66.2% (inactive).
In the case of `CCC(CCCN(CC)CCc1ccccc1)OC(=O)c1cc(OC)c(OC)c(OC)c1` (stereo not given), the growth is reported as 80.9% (inactive).
`Cc1ccc(C(=Nc2ccccc2)N=P(c2ccccc2)(c2ccccc2)c2ccccc2)cc1` was tested, and the growth was -82.9% (active).
`Oc1c(Br)cc(Cl)cc1C(c1cc(Cl)cc(Br)c1O)C(Cl)(Cl)Cl` was tested, and the growth was 34.3% (inactive).
`NC(=S)N/N=C/c1ccc(Cl)s1` was tested, and the growth was 101% (inactive).
`C/C=C1\SC(=S)NC1=O` was tested, and the growth was 101% (inactive).
With `COc1cc(/C=C/C(C)=O)ccc1O` the growth was 104% (inactive).
With `CC(=Nc1ccc(N(C)C)cc1)c1ccccc1` the growth was 60.2% (inactive).
With `COC(=O)C(CSC(c1ccccc1)(c1ccccc1)c1ccccc1)NC(=O)C(CC(N)=O)NC(=O)OCc1ccccc1` (stereo not drawn) (Cbz-Asn-Cys(Trt)-OMe; configuration not given here) the growth was -12% (active).
With `CC1(C)CC([P+](c2ccccc2)(c2ccccc2)c2ccccc2)=NN1` the growth was 43.1% (inactive).
In the case of `O=C(Oc1cccc2cccnc12)c1ccccc1`, the growth is reported as 70% (inactive) and 100% (inactive).
In the case of `Cn1c2c(c3ccccc31)CCN1C[C@@H]3CCCC[C@H]3C[C@@H]21`, the growth is reported as 15.6% (inactive).

Same assay, conditions: 100 µM
For `O=C(Nc1c(Cl)cccc1Cl)Oc1cccc2cccnc12`, the growth was 7.87% (active).
`O=C(Nc1cccc(Br)c1)Oc1cccc2cccnc12` was tested, and the growth was -3.16% (active).
